The whole screen tested about 350,000 compounds, of which about 1,100 (0.31%) were called active. The sample holds actives, similar compounds and a random draw of the others, so the mix is not that of the screen. No stated cut-off is given here; in the data, active means activation above about 50%; inactive means the rest.
Biological target: Endoribonuclease toxin MazF (Escherichia coli (strain K12)) (UniProt P0AE70)
Test: activators of E. coli MazEF toxin-antitoxin RNase, primary screen, biochemical, fluorescence, uHTS (AID 504720)
Details: FAM/BHQ RNA-DNA oligo cleavage fluorescence, 5 h, at 20 µM, stronger effect = higher value

Chain of Endoribonuclease toxin MazF (Escherichia coli (strain K12)) (P0AE70 whole entry, looked up): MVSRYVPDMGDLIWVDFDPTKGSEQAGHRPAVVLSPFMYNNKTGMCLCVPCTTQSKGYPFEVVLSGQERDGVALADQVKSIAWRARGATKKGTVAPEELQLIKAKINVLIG

Row | Structure (SMILES) | activation
1 | O=C(NCCCO)/C(=C\C=C\c1ccccc1)NC(=O)c1ccccc1Cl | -2.84% (inactive)
2 | CCOC(=O)c1c(C)[nH]c(C)c1C(=O)COC(=O)/C=C/c1cccc([N+](=O)[O-])c1 | 3.22% (inactive)
3 | OCCC1CN(Cc2ccc3nsnc3c2)CCN1C1CCCCC1 (stereo not drawn) | 5.81% (inactive)
4 | COc1cc(N=Cc2c(O)c3ccccc3oc2=O)c(OC)cc1Cl | 221% (active)
5 | COC(=O)Cn1c(=NC(=O)CSCC(=O)Nc2cc(C)on2)sc2ccccc21 | 5.86% (inactive)
6 | CCCC1(C(=O)OC)NC(c2ccco2)C2C(=O)N(C)C(=O)C21 (stereo not drawn) | -13% (inactive)
7 | CC(=O)Nc1ccc(C(=O)N(C2=NC(C)CS2)c2ccc(Cl)cc2)cc1 (stereo not drawn) | 2.92% (inactive)
8 | O=C1CN(C(=O)c2cc(F)cc(F)c2)c2ccccc2N1 | 10.5% (inactive)
9 | CCC(=O)CC(c1ccc([N+](=O)[O-])cc1)c1c(O)c2ccccc2oc1=O (stereo not drawn) | 1% (inactive)
10 | CCOC(=O)c1ccc(NC(=O)c2ccc(NC(=O)C3CCCO3)cc2)cc1 (stereo not drawn) | 2.03% (inactive)
11 | Cc1c(Cl)cccc1NC(=S)N(Cc1ccccc1)Cc1cccnc1 | 13.1% (inactive)
12 | O=C(NCc1cccc(Cl)c1)C1=CC=CN2CCS(=O)(=O)N=C12 | -3.56% (inactive)
13 | CCC(=O)OCc1c(C(F)(F)F)nn(C)c1Oc1cccc(C(F)(F)F)c1 | -2.22% (inactive)
14 | COc1ccc(OC)c(NC(=O)c2cnn(-c3ccccc3Cl)c2NC(=O)c2ccco2)c1 | 4.29% (inactive)
15 | COc1cccc(OC)c1CN(C)C(=O)c1cnccc1C(F)(F)F | -0.62% (inactive)
16 | CCOc1ccc(N(CC(=O)NCCOc2ccccc2OC)S(=O)(=O)c2ccccc2)cc1 | -0.33% (inactive)
17 | Cc1c(C(=O)NCCN(C)C)oc2ccc(S(=O)(=O)N3CCCC3)cc12 | 111% (active)
18 | CC[C@]1(C(=O)OC)[C@H]2C(=O)N(C)C(=O)[C@H]2[C@H]2CN(C)C(=NCc3ccccc3)N21 | 74.5% (active)
19 | CCOCCOC(=O)C1=C(C)N(C)C(=O)NC1c1ccccc1F (stereo not drawn) | 7.27% (inactive)

Row | Structure (SMILES) | activation
20 | COc1c(C)c2c(c(O)c1C/C=C(\C)CCC(=O)O)C(=O)OC2 | 6.86% (inactive)
21 | COc1cc(OC)cc(-c2c(C#Cc3ccsc3)c3cc(-c4ccc(OC)cc4F)ccc3n2C)c1 | -17.7% (inactive)
22 | CC(=O)OC1CCC2(C)C(=CCC3C4CC(=O)N(O)C(=O)C4(C)CCC32)C1 (stereo not drawn) | 1.13% (inactive)
23 | CCOC(=O)C1CCN(C(=O)c2oc3ccc(S(=O)(=O)N4CCCCCC4)cc3c2C)CC1 | -5.11% (inactive)
24 | CC(=O)c1ccc(N2CCN(CC(=O)Nc3ccccc3N3CCOCC3)CC2)cc1 | 4.75% (inactive)
25 | Cc1ccn2c(-c3csc(Nc4ccc(C(=O)O)cc4)n3)c(C)nc2c1 | -8.63% (inactive)
26 | Cc1ccccc1CSc1nnc(-c2cccnc2)n1N | -17.4% (inactive)
27 | CNC(=O)c1c(NC(NC(=O)c2ccco2)C(=O)c2ccc(Cl)cc2)sc2c1CCCC2 (stereo not drawn) | -0.431% (inactive)
28 | CC(C)Cn1c(CCC(=O)O)ccc1-c1cccs1 | -11.1% (inactive)
29 | O=C1/C(=C/c2coc3ccc(O)cc3c2=O)SC(=S)N1c1ccccc1 | -53.2% (inactive)
30 | O=C1C2(Cl)C3(Cl)C4(Cl)C(Cl)(Cl)C5(Cl)C3(Cl)C1(Cl)C5(Cl)C24Cl (stereo not drawn) | 65.6% (active)
31 | CC(C)N=C1CCCC1C(=S)SSC(=S)C1CCCC1=NC(C)C (stereo not drawn) | 1.19% (inactive)
32 | C[C@@H](NC(=O)OC(C)(C)C)c1nnc(S(=O)(=O)Cc2ccccc2)o1 | 8.87% (inactive)
33 | COc1cc(OC)cc(C(=O)Nc2ccc(-c3nc4ccccc4o3)c(O)c2)c1 | -11.7% (inactive)
34 | CC(=O)c1sc(NC(=O)c2cccc3ccccc23)nc1C | 63.5% (active)
35 | CSCCC1NC2(C(=O)Nc3ccc(Cl)cc32)[C@@H]2C(=O)N(C3CCCC3)C(=O)[C@H]12 (stereo partly drawn) | 2.84% (inactive)
36 | Cc1cc(C)cc(Oc2c(C(F)(F)F)oc3cc(OCC(=O)O)ccc3c2=O)c1 | 2.37% (inactive)
37 | COCCN(CCOC)S(=O)(=O)NC[C@H]1O[C@@H](n2cnc3c(N)ncnc32)[C@H](O)[C@@H]1O | 5.68% (inactive)
38 | CC(C)(C)C1CCC(C(=O)Nc2cccnc2)CC1 (stereo not drawn) | 5.13% (inactive)

Reference: PubChem BioAssay AID504720 (Sanford-Burnham Center for Chemical Genomics, 2011)
